From PubChem
Rows were chosen to be rich in hits. Some 9.4% of all compounds tested hit in one or more screens of this group.
ELG1 genotox = inducers of genotoxicity in HEK293T ELG1-luciferase cells; HEK293T ELG1-luciferase reporter, luminescence, 16 h; Potency, µM (highest dose often 46 µM), without a hit: at the top dose activity change, positive = activation, usual class: activators; 330,000 compounds, 1.3% hits; further: % of control where 0% means no effect; nearly all actives have a fitted effect of over 60% in size
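Reporter readout depends on ELG1 protein level, which increases with genetic stress. After 16 hr compound exposure at 37 °C, luciferase activity was quantified using ONE-Glo.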
SMN2 splice enh = enhancers of SMN2 splice variant expression | HEK293 SMN2-luciferase splicing reporter, luminescence, 30-36 h | Potency, µM (top dose mostly 46.1 µM), without a hit: top-dose activity change, positive = activation, hits mostly activators | 210,000 compounds, 2.8% hits; further: % of control where 0% means no effect; nearly all actives have a fitted effect of over 55% in size
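HEK293 cells carry an SMN2 […]–luciferase reporter in which exon 7 inclusion puts luciferase in frame. Cells were plated 10-12 h before compound addition, then incubated 30-36 h at 37C. ONE-Glo luminescence was read; sodium butyrate at 4.5 mM final served as control.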
Rab9 promoter act = activates the Rab9 promoter | Huh7 Rab9 promoter-luciferase reporter, luminescence, 24 h | Potency, µM (top dose mostly 9.22 µM), without a hit: top-dose activation, negative = inhibition, actives largely listed as activators | 320,000 compounds, 2.8% hits | AID 485297; further: % of control where 0% means no effect; nearly all actives have a fitted effect of over 60% in size
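Quantitative HTS format; Huh7 Rab9-luciferase reporter cells (1500/well) receive compound 2 h post-plating, incubate 24 h at 37 °C, then get luciferase reagent for 10 min before luminescence reading.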
ELG1 DNA repair = inhibitors of ELG1-dependent DNA repair in HEK293T cells; HEK293T ELG1-luciferase reporter, luminescence, 16 h; DNA damage induced by 5-fluorouridine; Potency, µM (highest dose often 46.1 µM), without a hit: top-dose activity change, negative = inhibition, actives largely listed as inhibitors; 330,000 compounds, 2.3% hits; further: on the % scale 0 is the no-effect control and ±100 the full control effect; nearly all actives have a fitted effect of over 55% in size
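5-Fluorouridine DNA damage + compound/DMSO, 2,000 cells/well, 16 h, 37 °C/5% CO2. ONE-Glo, 30 min RT, luminescence. Readout = decrease in reporter signal.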
FLuc counter = inhibits or activates purified firefly luciferase, miR-21 counter-screen; Potency, µM (highest dose often 57.5 µM), for the others: at the top dose activity change, negative = inhibition, usual class: inhibitors; purified FLuc, Km substrates, luminescence inhibition; P08659; 360,000 compounds, 6.9% hits; AID 588342;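 further: plate controls were vehicle for no effect and reference inhibitor for full effect; nearly all actives have a fitted effect of over 55% in size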
Target sequence (P08659 whole entry, looked up): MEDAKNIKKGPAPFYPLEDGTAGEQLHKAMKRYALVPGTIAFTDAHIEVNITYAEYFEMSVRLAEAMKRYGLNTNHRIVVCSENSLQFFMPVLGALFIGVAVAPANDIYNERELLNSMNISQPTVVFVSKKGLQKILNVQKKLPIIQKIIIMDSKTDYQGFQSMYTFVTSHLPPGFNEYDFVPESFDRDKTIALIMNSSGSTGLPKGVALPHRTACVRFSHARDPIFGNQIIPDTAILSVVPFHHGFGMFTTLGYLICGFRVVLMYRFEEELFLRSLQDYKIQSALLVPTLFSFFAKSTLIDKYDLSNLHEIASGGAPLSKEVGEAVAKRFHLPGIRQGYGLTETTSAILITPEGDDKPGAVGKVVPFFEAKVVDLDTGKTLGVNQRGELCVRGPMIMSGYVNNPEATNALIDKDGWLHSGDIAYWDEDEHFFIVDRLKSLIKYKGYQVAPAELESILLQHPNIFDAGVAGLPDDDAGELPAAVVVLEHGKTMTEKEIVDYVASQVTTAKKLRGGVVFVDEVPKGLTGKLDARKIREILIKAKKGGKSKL
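Purified P. pyralis luciferase (10nM final) with 10uM D-luciferin and 10uM ATP (Km levels) in 50mM Tris acetate pH 7.5, 10mM Mg acetate, 0.01% Tween-20, 0.05% BSA; qHTS 6-point titration, ~60 µM downward; luminescence read.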
NPC1 prom act = activators of NPC1 promoter; Huh7 NPC1 promoter luciferase reporter, 24 h; Potency, µM (top dose mostly 9.22 µM), inactives show at the highest dose activation, usual class: activators; 320,000 compounds, 2.4% hits; further: % of control where 0% means no effect; nearly all actives have a fitted effect of over 60% in size
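Readout is luciferase luminescence, reflecting NPC1 promoter activation in stably transfected Huh7 cells after 24 h compound exposure at 37 °C in reduced-serum medium with 10% FBS.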
* hit, by the source's call; u = inconclusive; x = not tested or not shown; [ ] = remark or other dose. The call rests on the fitted dose curve; in most records, active means well fitted curve in the direction sought with a large enough effect; inconclusive means small, poorly fitted or top-dose-only effect, or another doubt; inactive means no such curve, though single readings can be large; an effect the other way counts as inactive or inconclusive. Potency means the concentration at half of the fitted maximal effect.

SMILES | ELG1 genotox | SMN2 splice enh | Rab9 promoter act | ELG1 DNA repair | FLuc counter | NPC1 prom act
O=C(Nc1cccc(C(F)(F)F)c1)c1ccco1 | 4% | 26% | -6% | -7% | -19% | 2%
CCCCN1C(=O)/C(=C2\SC(N3CCCCC3)=NC2=O)c2ccccc21 | u | u | 1.8µM* | u | 2.1µM* | 1.4µM*
CCOC(=O)c1c(Oc2ccc(C(C)=O)cc2)nnc(-c2ccccc2)c1-c1ccccc1 | x | u | x | x | 5% | x
CCOC(=O)c1oc2nc3c(cc2c1N)COC(C)(C)C3 | 3% | 16% | 5% | u | -5% | 25%
Cc1cccc(NC(=O)Nc2ccc(S(N)(=O)=O)cc2)c1 | 2% | x | 11% | u | u | 14%
COc1ccc(/C=N/NC(N)=S)cc1OC(=O)c1cccc2ccccc12 | -5% | -47% | 5% | u | 6µM* | 1%
CC(=O)c1c(C)[nH]c(C(=O)Nc2nc(C)cs2)c1C | 0.52µM* | 1.6µM* | 0.11µM* | u | 0.6µM* | 1µM*
COc1ccc(-c2cc(CCCC(=O)NCCc3ccc(OC)cc3OC)no2)cc1 | -8% | -20% | -3% | -19% | u | -2%
O=C(NC1CCCC1)c1ccc2c(c1)N(Cc1ccc(C(F)(F)F)cc1)C(=O)c1ccccc1S2 | x | -15% | x | x | 6% | x
O=C(O)CCSc1nnc(-c2ccc3c(c2)OCO3)o1 | -3% | -29% | -10% | -1% | 13µM* | -10%
Cc1ccccc1S(=O)(=O)Cc1ccc(C(=O)N2CCN(c3cccc(C)c3C)CC2)o1 | -57% | -72% | -46% | 7.3µM* | 0% | -36%
Cc1ccc(NC(=O)c2ccccc2)cc1 | u | 14µM* | 2.2µM* | u | 6µM* | 2µM*
Brc1ccc(-c2cn3c(n2)CCc2ccc4cccnc4c2-3)cc1 | -5% | -14% | 4% | u | 13µM* | 13%
CC(=O)N1CCN(c2ccc(NC(=O)c3ccc4c(c3)OCCO4)cc2Cl)CC1 | -7% | x | -1% | u | 6µM* | 9%
CCN=c1scc(C)n1/N=C/c1cc(Br)c(O)c(Br)c1 | -6% | u | -1% | u | 19µM* | -1%
CCC1CCCCN1S(=O)(=O)c1cc2c(cc1C)NC(=O)CO2 (centres undefined) | x | x | x | x | -9% | x
O=C1NN(c2ccccc2)C(=O)/C1=C\c1ccc2c(c1)OCO2 | -2% | x | 5% | 0% | 5.4µM* | -1%
CCCC(=O)N(c1ccc2oc3c(c2c1)CCCC3)S(=O)(=O)c1cc(C)ccc1C | x | -1% | x | x | 3% | x
COc1ccccc1S(=O)(=O)Nc1cccc(-c2nnc3n2CCCCC3)c1 | -1% | -3% | -10% | -1% | 1% | -3%
Cc1cccc(OCc2ccc(-c3nc(C#N)c(NCCN(C)C)o3)o2)c1 | x | x | x | x | -5% | x
COc1ccc(-c2nc3nc(C)cc(C)n3n2)cc1 | u | 13µM* | u | u | 11µM* | u
Cc1c(-c2ccccc2)n(-c2ccc(Cl)cc2)c2nc3c(c(=O)n(C)c(=O)n3C)n12 | x | x | x | x | 5% | x
CCCc1nn(C)c(C(=O)Nc2ccc(CC)cc2)c1Cl | 1% | 5% | 1% | u | u | 1%
O=c1c2ccccc2nc(/C=C/c2ccc3c(c2)OCO3)n1CCCO | 2% | -16% | 13% | -6% | u | 14%
CCN(CC)C(=O)N1c2ccccc2C=Cc2ccccc21 | -10% | 4µM* | 5% | 0% | 1% | -4%
SMILES | ELG1 genotox | SMN2 splice enh | Rab9 promoter act | ELG1 DNA repair | FLuc counter | NPC1 prom act
CCCCc1nn2c(C)c(-c3ccc(OCC)cc3)nc2s1 | x | 12% | x | x | u | x
CCCOc1ccc(/C=C/C(=O)Nc2sc(C)c(C)c2C(=O)OCC)cc1OC | x | -4% | x | x | u | x
CCC(=O)NC(c1cccs1)c1ccc2cccnc2c1O (centres undefined) | 7% | x | -41% | 3.7µM* | 0% | -36%
CNc1nc(-c2ccc3c(c2)CCN3C(=O)c2ccccc2F)c(C)s1 | 1% | x | 11% | u | 15µM* | 9%
O=C(NC(=S)N1CCN(Cc2ccccc2)CC1)c1cccnc1 | -4% | x | -6% | 2% | 0% | 0%
COC(=O)c1ccccc1NC(=O)Cn1cc(S(=O)(=O)Cc2ccccc2F)c2ccccc21 | x | x | x | x | -5% | x
COc1cc(NC(=O)c2c(OC)cccc2OC)ccc1NC(=O)c1cc2ccccc2o1 | 15µM* | x | u | u | u | u
COc1cc(OC)c(C(=O)OCC(=O)c2cc(C)n(CC3CCCO3)c2C)cc1OC (centres undefined) | 2% | 7% | 3% | -26% | 21µM* | -1%
CC1CCN(S(=O)(=O)c2ccc3c(c2)c(=O)c(C(=O)N2CCN(c4cccc(Cl)c4)CC2)cn3C)CC1 | x | -11% | x | x | -2% | x
Cc1ccc(-c2cn3ccc(C)cc3n2)cc1 | x | 0.25µM* | x | x | 0.15µM* | x
N=c1oc2ccc(Cl)cc2cc1C(=O)Nc1ccc(F)cc1 | u | x | 3.5µM* | u | u | 3.5µM*
Cc1cc2ccccc2n1CCNC(=O)C1CCCC1 | 1% | -8% | 1% | -1% | 2% | -3%
CCOc1ccc(CNC(=O)c2ccc3c(c2)c(C)c(C)n3Cc2ccc(Cl)cc2)cc1 | x | x | x | x | -7% | x
Cc1ccccc1NC(=O)c1sc2nc(-c3ccncc3)ccc2c1N | x | -17% | x | x | 0% | x
COC(=O)C1=C(C(=O)OC)[C@@H]2Nc3ccccc3[C@@]23C[C@@H](C(=O)OC)N(S(=O)(=O)c2ccc(Br)cc2)C3=N1 | x | 1%[9.22 µM] | x | x | x | x
O=C1c2ccccc2C(=O)c2c(O)ccc(O)c21 | x | -3% | x | x | x | x
CC1=NN(c2ccccc2)C(=O)/C1=C\c1ccc(Br)s1 | u | 0%[1.84 µM] | -4% | u | 9.5µM* | 2%
COc1cc(/C=C2/CC/C(=C/c3ccc(O)c(OC)c3)C2=O)ccc1O | -4% | x | -2% | u | 11µM* | -5%
O=C(Nc1ccc2c(c1)OCCO2)C(=O)NC1CC1 | u | x | 2.8µM* | u | 4.8µM* | u
CS(=O)(=O)c1ccc2nc(NC(=O)CCNC(=O)c3ccccc3Cl)sc2c1 | 4% | x | 17% | -2% | x | 1%
O=C(Nc1ccc(Cl)cc1)Nc1ccc2c(c1)N1CCN=C1S2 | -6% | -25% | 11% | 23µM* | 8.5µM* | 10%
Cc1ccc(/C=C/C(=O)c2ccc(C)cc2)cc1 | u | -1% | 23% | u | 1.3µM* | 10%
O=C(NCc1ccccn1)c1cc(-c2ccc(-c3ccccc3)cc2)nc2ccccc12 | -8% | x | 3.5µM* | u | 0.38µM* | 2.2µM*
